Reference: PubChem BioAssay AID1159580 (chemical genetic matrix, 2015)
“And” between values parts separate entries of the source, which are not always exact repeats. Identical values can stand only once. The whole screen tested about 5,500 compounds, of which about 2,000 (36%) were called active. Not shown: some 18% with an inconclusive outcome. No stated cut-off is given here; in the data, active means normalized growth mostly below about 0.91 (no sharp cut-off); inconclusive means no clear call, values can overlap the other calls; inactive means mostly above about 0.92. This is one part of the list.

Experiment: chemical genetic growth profiling, strain panel (AID 1159580);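 further: tested at 20 µM; growth read once vehicle control cultures reached saturation at 30 °C; 1 = growth at the plate median or of vehicle wells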
Conditions: growth OD

Measured: normalized growth

COc1cc(OC)c2c(c1)OC(c1ccccc1)CC2=O (stereo unspecified)
inactive: S. cerevisiae deletion strains, locus YBR021W, strain FUR4, stronger effect = lower value 0.99 | S. cerevisiae deletion strains, locus YBR229C, strain ROT2, stronger effect = lower value 0.986 | S. cerevisiae deletion strains, locus YCL029C, strain bik1, stronger effect = lower value 1.03 | S. cerevisiae deletion strains, locus YDL035C, strain GPR1, stronger effect = lower value 0.988 | S. cerevisiae deletion strains, locus YDL074C, strain BRE1, stronger effect = lower value 0.994 | S. cerevisiae deletion strains, locus YDL101C, strain DUN1, stronger effect = lower value 0.989 | S. cerevisiae deletion strains, locus YDL185W, strain tfp1, stronger effect = lower value 1.01 | S. cerevisiae deletion strains, locus YDL192W, strain arf1, stronger effect = lower value 0.979 | S. cerevisiae deletion strains, locus YDR101C, strain arx1, stronger effect = lower value 1.02 | S. cerevisiae deletion strains, locus YDR150W, strain NUM1, stronger effect = lower value 0.983 | S. cerevisiae deletion strains, locus YDR162C, strain NBP2, stronger effect = lower value 0.987 | S. cerevisiae deletion strains, locus YDR318W, strain mcm21, stronger effect = lower value 0.988 | S. cerevisiae deletion strains, locus YDR388W, stronger effect = lower value 0.999 | S. cerevisiae deletion strains, locus YDR502C, strain sam2, stronger effect = lower value 1 | S. cerevisiae deletion strains, locus YEL061C, strain CIN8, stronger effect = lower value 0.984 | S. cerevisiae deletion strains, locus YER110C, stronger effect = lower value 1.01 | S. cerevisiae deletion strains, locus YER155C, strain BEM2, stronger effect = lower value 0.996 | S. cerevisiae deletion strains, locus YER167W, strain BCK2, stronger effect = lower value 0.994 | S. cerevisiae deletion strains, locus YGL078C, strain dbp3, stronger effect = lower value 1.01 | S. cerevisiae deletion strains, locus YGL086W, strain mad1, stronger effect = lower value 1 | S. cerevisiae deletion strains, locus YGL248W, strain PDE1, stronger effect = lower value 0.987 | S. cerevisiae deletion strains, locus YGR135W, strain pre9, stronger effect = lower value 0.977 | S. cerevisiae deletion strains, locus YGR252W, strain gcn5, stronger effect = lower value 1.01 | S. cerevisiae deletion strains, locus YHR030C, strain SLT2, stronger effect = lower value 0.987 and 0.965 | S. cerevisiae deletion strains, locus YHR079C, strain IRE1 (second series), stronger effect = lower value 1.01 | S. cerevisiae deletion strains, locus YHR079C, strain IRE1, stronger effect = lower value 0.963 | S. cerevisiae deletion strains, locus YHR094C, strain hxt1, stronger effect = lower value 1.01 | S. cerevisiae deletion strains, locus YHR129C, strain ARP1, stronger effect = lower value 0.986 | S. cerevisiae deletion strains, locus YHR200W, strain rpn10, stronger effect = lower value 0.997 | S. cerevisiae deletion strains, locus YIL066C, strain RNR3, stronger effect = lower value 0.983 | S. cerevisiae deletion strains, locus YIL073C, strain SPO22, stronger effect = lower value 1.03 | S. cerevisiae deletion strains, locus YIL125W, strain kgd1, stronger effect = lower value 1.01 | S. cerevisiae deletion strains, locus YIR030C, strain dcg1, stronger effect = lower value 1 | S. cerevisiae deletion strains, locus YJL095W, strain BCK1, stronger effect = lower value 0.932 and 0.982 | S. cerevisiae deletion strains, locus YJL134W, strain LCB3, stronger effect = lower value 0.985 | S. cerevisiae deletion strains, locus YJL168C, strain set2, stronger effect = lower value 1 | S. cerevisiae deletion strains, locus YJL187C, strain SWE1 (second series), stronger effect = lower value 0.994 | S. cerevisiae deletion strains, locus YJR043C, strain POL32, stronger effect = lower value 1 | S. cerevisiae deletion strains, locus YJR066W, strain TOR1, stronger effect = lower value 0.93 | S. cerevisiae deletion strains, locus YJR075W, strain HOC1, stronger effect = lower value 0.992 | S. cerevisiae deletion strains, locus YKL009W, strain mrt4, stronger effect = lower value 0.996 | S. cerevisiae deletion strains, locus YKL068W, stronger effect = lower value 0.994 | S. cerevisiae deletion strains, locus YKL085W, strain MDH1 (second series), stronger effect = lower value 0.991 | S. cerevisiae deletion strains, locus YKL085W, strain MDH1, stronger effect = lower value 0.991 | S. cerevisiae deletion strains, locus YKL190W, strain CNB1, stronger effect = lower value 0.984 | S. cerevisiae deletion strains, locus YKR001C, strain vps1, stronger effect = lower value 0.951 | S. cerevisiae deletion strains, locus YLR039C, strain RIC1, stronger effect = lower value 0.842 | S. cerevisiae deletion strains, locus YLR058C, strain SHM2, stronger effect = lower value 0.987 | S. cerevisiae deletion strains, locus YLR102C, strain apc9, stronger effect = lower value 1 | S. cerevisiae deletion strains, locus YLR113W, strain HOG1, stronger effect = lower value 1 | S. cerevisiae deletion strains, locus YLR262C, strain YPT6, stronger effect = lower value 0.836 | S. cerevisiae deletion strains, locus YLR268W, strain sec22, stronger effect = lower value 1.01 | S. cerevisiae deletion strains, locus YLR330W, strain CHS5, stronger effect = lower value 0.98 | S. cerevisiae deletion strains, locus YLR342W, strain FKS1 (second series), stronger effect = lower value 0.959 | S. cerevisiae deletion strains, locus YLR371W, strain rom2, stronger effect = lower value 1.02 | S. cerevisiae deletion strains, locus YLR418C, strain cdc73, stronger effect = lower value 1.03 | S. cerevisiae deletion strains, locus YML016C, strain PPZ1, stronger effect = lower value 0.983 | S. cerevisiae deletion strains, locus YML032C, strain rad52, stronger effect = lower value 1.02 | S. cerevisiae deletion strains, locus YML124C, strain tub3, stronger effect = lower value 1 | S. cerevisiae deletion strains, locus YMR078C, strain ctf18, stronger effect = lower value 1 | S. cerevisiae deletion strains, locus YMR223W, strain ubp8, stronger effect = lower value 0.983 | S. cerevisiae deletion strains, locus YMR307W, strain GAS1, stronger effect = lower value 0.902 | S. cerevisiae deletion strains, locus YNL067W, strain RPL9B, stronger effect = lower value 0.993 | S. cerevisiae deletion strains, locus YNL128W, strain TEP1, stronger effect = lower value 1.01 | S. cerevisiae deletion strains, locus YNL153C, strain GIM3, stronger effect = lower value 1 | S. cerevisiae deletion strains, locus YNL183C, strain NPR1, stronger effect = lower value 0.915 | S. cerevisiae deletion strains, locus YNL233W, strain BNI4, stronger effect = lower value 0.97 | S. cerevisiae deletion strains, locus YNL250W, strain rad50, stronger effect = lower value 1.03 | S. cerevisiae deletion strains, locus YNL271C, strain bni1, stronger effect = lower value 1 | S. cerevisiae deletion strains, locus YNL298W, strain CLA4, stronger effect = lower value 1.03 | S. cerevisiae deletion strains, locus YNL307C, strain MCK1, stronger effect = lower value 1 | S. cerevisiae deletion strains, locus YNR052C, strain pop2, stronger effect = lower value 0.989 | S. cerevisiae deletion strains, locus YOL006C, strain TOP1, stronger effect = lower value 0.848 | S. cerevisiae deletion strains, locus YOL012C, strain htz1 1.5 | S. cerevisiae deletion strains, locus YOL147C, strain pex11, stronger effect = lower value 1.01 | S. cerevisiae deletion strains, locus YOR061W, strain CKA2, stronger effect = lower value 0.983 | S. cerevisiae deletion strains, locus YOR069W, strain VPS5, stronger effect = lower value 0.984 | S. cerevisiae deletion strains, locus YOR136W, strain idh2, stronger effect = lower value 1.01 | S. cerevisiae deletion strains, locus YOR144C, strain elg1, stronger effect = lower value 1.01 | S. cerevisiae deletion strains, locus YOR184W, strain ser1, stronger effect = lower value 0.955 | S. cerevisiae deletion strains, locus YOR231W, strain MKK1, stronger effect = lower value 0.951 | S. cerevisiae deletion strains, locus YOR316C, strain cot1, stronger effect = lower value 1.01 | S. cerevisiae deletion strains, locus YPL055C, strain LGE1, stronger effect = lower value 1.01 | S. cerevisiae deletion strains, locus YPL241C, strain CIN2, stronger effect = lower value 0.978 | S. cerevisiae deletion strains, locus YPL256C, strain CLN2, stronger effect = lower value 0.972 | S. cerevisiae deletion strains, locus YPR119W, strain clb2, stronger effect = lower value 1.01 | S. cerevisiae deletion strains, locus YPR141C, strain kar3, stronger effect = lower value 1.01 | S. cerevisiae deletion strains, locus YPR163C, strain tif3, stronger effect = lower value 1.03 | S. cerevisiae deletion strains, locus YPR167C, strain met16, stronger effect = lower value 1 | S. cerevisiae deletion strains, strain wtn01, stronger effect = lower value 1.01 | S. cerevisiae strains, strain wild type, stronger effect = lower value 0.987
